Data from the supplement of paper PMC3334620.
Whole data set: some 33,000 sequences, median “E-score (-0.5 to 0.5)” near -0.017, cut for the highest 2% near 0.3. Only a selection was taken, and the highest values are over-represented in it overall.

What follows are sequences tested against T1, Sut1 (UniProt P53032) (assay: PBM E-score (8-mer binding enrichment) (E-score (-0.5 to 0.5)); higher = stronger / more preferred TF binding). Details: protein concentration: 200 nM; construct: GST-full length.
T1 sequence: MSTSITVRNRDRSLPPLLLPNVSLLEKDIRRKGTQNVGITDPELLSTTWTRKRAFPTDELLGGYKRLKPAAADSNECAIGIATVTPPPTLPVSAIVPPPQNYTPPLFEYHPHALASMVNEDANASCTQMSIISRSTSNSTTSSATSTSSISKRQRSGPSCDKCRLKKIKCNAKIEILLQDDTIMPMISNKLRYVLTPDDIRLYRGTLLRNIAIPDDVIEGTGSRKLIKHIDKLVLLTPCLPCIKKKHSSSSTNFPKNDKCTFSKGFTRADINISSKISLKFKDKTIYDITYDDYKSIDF
Procedure: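 Universal 'all 10-mer' protein binding microarrays (Agilent AMADID 015681) probed with GST-tagged S. cerevisiae TFs (full-length or DBD) made by in vitro transcription/translation (PURExpress), about 100-200 nM. Bound TF was detected with fluorescent anti-GST. Each ungapped 8-mer (which stands for itself and its reverse complement) is scored by the PBM enrichment score (E-score), a modified Wilcoxon-Mann-Whitney statistic from -0.5 to +0.5, computed with the Universal PBM Analysis Suite. Scale: above 0.35 generally sequence-specific binding.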

| Sequence | PBM E-score |
| --- | --- |
| CCTCGGGC | -0.209 |
| AGATTGAG | 0.0927 |
| ACATTATC | 0.102 |
| ACCTCCGT | 0.165 |
| GGAGTCTA | 0.182 |
| AAACCGGT | -0.0411 |
| CTGTAATA | 0.218 |
| CCGGACCA | 0.241 |
| GCACAGTA | -0.0754 |
| ACCCGGAA | 0.197 |
| CCAACCAG | -0.187 |
| CCCAGCCG | -0.222 |
| CTCGGACA | 0.354 |
| CGACCTGA | -0.184 |
| AAAGTGAA | 0.191 |
| CCGACTCC | 0.321 |
| AGTTAATA | 0.331 |
| AGATATAC | 0.0915 |
| AATTAATT | 0.206 |
| ACCTTCGG | 0.147 |
| CAGGTCCA | -0.231 |
| ATTCCCTC | -0.233 |
| ATCTCCAG | -0.0734 |
| GGTCGGAC | 0.259 |
| ATCGGAGC | 0.358 |

| Sequence | PBM E-score |
| --- | --- |
| CGTCCGCA | -0.177 |
| ATATAGAT | 0.272 |
| GAAAACAA | 0.184 |
| CTCAGCGA | -0.204 |
| CCTCCCTA | -0.367 |
| TATTAATA | 0.167 |
| ATCCGGCC | 0.135 |
| TAATAAAA | 0.332 |
| ATTACGGC | -0.0212 |
| ATCCGTTC | 0.147 |
| ATATGCAG | -0.134 |
| AGAATGCA | 0.0147 |
| ATAATTAC | 0.283 |
| AGAGTATA | 0.00921 |
| GATCAAAC | -0.00328 |
| AATCCGTG | -0.153 |
| ATGTAATG | 0.23 |
| CGAGAGCC | -0.161 |
| GAAACAAC | 0.107 |
| AGTTATAA | 0.155 |
| AGAATTCA | 0.115 |
| CGATCGGA | 0.246 |
| CGCGGAGC | 0.26 |
| ACATATAT | 0.266 |
| CCTTCACC | -0.231 |

| Sequence | PBM E-score |
| --- | --- |
| AGCCGGAC | 0.342 |
| CGACTTGA | 0.06 |
| TAGTCCGA | 0.48 |
| CTTCTTCA | -0.102 |
| ATCGGATC | -0.00393 |
| GACTGGGC | -0.0754 |
| TACTCCGA | 0.491 |
| ATTTCGAC | 0.0327 |
| ACTCCCAT | -0.0456 |
| CATCTGAA | 0.0794 |
| ATAGTGGG | -0.0539 |
| CGATTTAA | 0.242 |
| AGCGGACT | 0.406 |
| CCGAAAAC | 0.164 |
| GGATAGCA | 0.0461 |
| TCACTCAA | 0.0178 |
| AACCGTCA | -0.0173 |
| CGGAATTA | 0.349 |
| ACACTCGG | 0.00116 |
| CATATGTC | -0.0849 |
| GCTCTACA | -0.121 |
| CCTCCGCA | -0.205 |
| CGACTTAC | -0.0195 |
| CGTCCGAC | -0.14 |
| ATATTTAA | 0.303 |

| Sequence | PBM E-score |
| --- | --- |
| AAACCCGA | 0.198 |
| ATGAACTA | 0.216 |
| ACGGAGTG | 0.42 |
| CTACCGGA | 0.222 |
| AATTCGGA | 0.396 |
| AGATATAT | 0.301 |
| CCTAACCA | 0.0768 |
| CCCAAGGC | -0.0767 |
| ACGGAGTA | 0.473 |
| ATCCGTAC | 0.178 |
| GGTGAGAA | 0.137 |
| ACGTTTGA | 0.132 |
| CACCTTGC | 0.00165 |
| ATTCCGTG | 0.273 |
| GCTCCGCC | 0.0486 |
| AGTCCCGG | 0.1 |
| GCATCGGA | 0.348 |
| CCTTGCAG | -0.143 |
| ATGCAGCA | -0.134 |
| TCCATGAA | 0.131 |
| GAATATGC | 0.0981 |
| ACTAAAAC | 0.159 |
| CAATATAC | 0.144 |
| GTTCGGTA | 0.141 |
| ACAGCAAA | 0.127 |

| Sequence | PBM E-score |
| --- | --- |
| GGAAGCCC | -0.0417 |
| AAAAACAA | 0.316 |
| AAATCGGT | 0.0195 |
| ATCCGGTC | -0.00108 |
| AAATCGGG | 0.0832 |
| ATCCTAAG | -0.175 |
| CAATGATA | 0.144 |
| CGTCCGAG | 0.149 |
| CAAAATAA | 0.201 |
| ATAAATAA | 0.321 |
| ACTCGGAC | 0.411 |
| AAAAAAAA | 0.228 |
| CGTCCGGC | -0.0125 |
| TAGGTACA | -0.0499 |
| CTCTCGAA | -0.282 |
| CGCTCCGC | 0.0358 |
| GGCTGTAC | -0.0774 |
| CCATTATA | 0.135 |
| ACCGGCGA | -0.0414 |
| CTCCGCTA | 0.301 |
| CGGAGACG | 0.204 |
| CTCAGTTC | -0.0325 |
| ACCGAACA | 0.121 |
| AGGAGCGA | -0.00713 |
| GAGCTAAA | 0.106 |

| Sequence | PBM E-score |
| --- | --- |
| CGTCAACG | 0.0766 |
| ACCTTGCT | -0.0591 |
| ATCGCTAC | -0.0624 |
| ATCCGCAA | -0.0823 |
| ACGGACAT | 0.404 |
| CAACAGTC | 0.0186 |
| ACGTCCGG | 0.101 |
| CAGCCTGC | -0.224 |
| AAATATCA | 0.161 |
| AACGGACG | 0.0275 |
| AACCCGAG | 0.0811 |
| AAATATGA | 0.114 |
| GTAGCAGA | 0.0197 |
| TAAGATCA | 0.0673 |
| ATAAAATA | 0.323 |
| GAAGCTCC | 0.35 |
| CAACGGGA | 0.0235 |
| ACACTCCG | 0.438 |
| AGTCCAGA | 0.0785 |
| CTGGAGCC | -0.204 |
| ACATACTG | 0.0299 |
| CGGAGCTC | 0.414 |
| AGACTTGA | 0.0388 |
| CACCGGCC | -0.231 |
| ATTCGGAG | 0.432 |

| Sequence | PBM E-score |
| --- | --- |
| CTCCGCAA | 0.271 |
| TATTCCGA | 0.321 |
| ACACAACA | 0.128 |
| ACTCCGTC | 0.48 |
| TCCCCGGA | 0.364 |
| CAGACTAG | -0.288 |
| CAGCTCCA | -0.0491 |
| ATCTCGGC | 0.13 |
| ATATACTC | 0.197 |
| GCTACTCC | 0.3 |
| AAGGAGTG | -0.0821 |
| GATGGTGC | -0.409 |
| TCGGAGAA | 0.436 |
| ATTTTCCG | 0.4 |
| ATACAAAG | 0.119 |
| CGATCTCA | -0.0333 |
| AGAAATGC | 0.048 |
| AGGAGTCA | 0.0481 |
| CGGTGAGA | 0.0413 |
| GCCCGGGC | -0.0214 |
| CTGCAAGA | -0.136 |
| AATCCGCT | -0.0383 |
| CACCGTAA | 0.0107 |
| TGCGTTAA | -0.00864 |
